Data: PubChem BioAssay (NCI)
About 79,000 compounds went through this panel and 15% of them were active in at least one assay; those are over-represented in the sample as a whole. Cut-off read from the data, not from the text of the source: active = growth inhibition above about 70%; inactive = the rest.

What was measured:
[1] = NCI Yeast Anticancer Drug Screen. Data for the rad50 strain (AID 155);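 note: 0% = growth of vehicle-only cultures of the same strain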; details: S. cerevisiae rad50 strain growth inhibition; at 50.0 µM; hits give high values
Procedure, shortened: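 Yeast carrying a defined DNA repair defect were exposed to test compounds, and growth was compared with vehicle-treated controls to give percent inhibition.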

[2] = NCI Yeast Anticancer Drug Screen. Data for the mec2-1 strain (AID 157); details: S. cerevisiae mec2-1 strain, at 50.0 µM, hits give high values
Procedure, shortened: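 mec2-1 yeast strain, carrying an alteration in DNA damage repair or cell cycle control, was exposed to compounds; growth inhibition was measured relative to vehicle-treated controls.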

[3] = NCI Yeast Anticancer Drug Screen. Data for the sgs1 mgt1 strain (AID 161);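 note: 0% = growth of cultures given vehicle only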; details: S. cerevisiae sgs1 mgt1 strain, at 50.0 µM, hits give high values
Procedure, shortened: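 Compounds are added to genetically altered yeast, and growth is compared with cultures given vehicle alone to give percent inhibition.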

[4] = NCI Yeast Anticancer Drug Screen. Data for the cln2 rad14 strain (AID 165);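 note: 0% = growth equal to vehicle treated cultures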; details: S. cerevisiae cln2 rad14 strain, at 50.0 µM, hits give high values
Procedure, shortened: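 Yeast carrying cln2 and rad14 alterations (cell cycle control and DNA damage repair) were exposed to compounds. Growth inhibition was measured against vehicle-treated controls.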

[5] = NCI Yeast Anticancer Drug Screen. Data for the bub3 strain (AID 167); details: S. cerevisiae bub3 mutant strain, at 50.0 µM, hits give high values
Procedure, shortened: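 Compounds were applied to a genetically altered yeast strain carrying a cell-cycle control defect. Growth inhibition was scored against vehicle-treated controls.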

[6] = NCI Yeast Anticancer Drug Screen. Data for the mlh1 rad18 strain (AID 175); details: S. cerevisiae mlh1 rad18 strain growth inhibition; at 50.0 µM; hits give high values
Procedure, shortened: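 Growth inhibition of the yeast strain was measured after compound exposure and expressed relative to vehicle-treated controls. The strain carries defined defects in DNA damage repair.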

Measured: growth inhibition

NS(=O)(=O)c1ccc(Nc2c3ccccc3nc3ncccc23)cc1
inactive: [1] -6.85% | [2] 7.35% | [3] 13.9% | [4] -11.8% | [5] 9.2% | [6] 16.9%

CCOP(=O)(OCC)c1c(C(=O)OC)cc(=O)[nH]c1-c1ccc(C)cc1
inactive: [1] 44.9% | [2] 23.4% | [3] 40% | [4] 25.2% | [5] 53.7% | [6] 61.3%

COC(=O)C1CCC(=O)N1CN(C(C)=O)c1cc(OC)ccc1OC (stereo not drawn)
inactive: [1] 14.9% | [2] -0.05% | [3] 2.85% | [4] 6.45% | [5] -5.15% | [6] -50.1%

Nc1c(Cl)ncnc1Nc1ccc(O)cc1
inactive: [1] -3.85% | [2] -1.2% | [3] 5.2% | [4] 5.8% | [5] 24.8% | [6] 1.4%

CCOC(=O)N[n+]1ccccc1
inactive: [1] 1.65% | [2] 8.2% | [3] 4.35% | [4] -3.4% | [5] 10.8% | [6] 8.1%

O=c1[nH]/c(=C/c2ccc3c(c2)OCO3)c(=O)[nH]/c1=C/c1ccc2c(c1)OCO2
inactive: [1] -24.2% | [2] -20% | [3] -22.8% | [4] -13% | [5] -34.4% | [6] 20.2%

c1ccc(CSCCc2ccncc2)cc1
inactive: [1] 16.4% | [2] -13.6% | [3] -21.1% | [4] -3.2% | [5] -3.55% | [6] 20.2%

CC(=O)NS(=O)(=O)c1ccc(NC(=O)COC(=O)c2cccc3c(=O)c4ccccc4[nH]c23)cc1
inactive: [1] -33.1% | [2] 5% | [3] -48.6% | [4] 7.1% | [5] -28.6% | [6] -23.6%

O=C(Nc1nc(C23CC4CC(CC(C4)C2)C3)cs1)c1cc2cc(Cl)ccc2oc1=O
inactive: [1] -32.2% | [2] -37.5% | [3] -2.35% | [4] 10.6% | [5] -28.1% | [6] -38%

CCC(=O)N(C)C1(C#N)CCCCC1
inactive: [1] 29.4% | [2] -42.9% | [3] 13% | [4] 0.1% | [5] 4.85% | [6] 24.2%

CCOc1ccccc1NC(=O)/C=C1\NC(=O)CS1
inactive: [1] -8.55% | [2] -14.4% | [3] 27.2% | [4] 11.3% | [5] -5.65% | [6] 40.4%

CC1CN(C(=S)Nc2ccccc2)CCN1C(=S)Nc1ccccc1 (stereo not drawn)
inactive: [1] -9% | [2] 8.7% | [3] 6.3% | [4] -42.9% | [5] 0.5% | [6] -7.6%

CCOC(=O)[C@H]1CSC[C@@H](C(=O)OC)N1
inactive: [1] -13.6% | [2] -4.7% | [3] -10.6% | [4] 4.45% | [5] 5.15% | [6] -4.9%

CCOC(=O)COc1ccc2c(C)cc(=O)oc2c1[N+](=O)[O-]
inactive: [1] 11.4% | [2] -6.85% | [3] 2.1% | [4] 6.95% | [5] 6.6% | [6] 35.5%

O=C(O)CCC1(C(=O)O)NCCc2c1[nH]c1ccccc21 (stereo not drawn)
inactive: [1] 8.1% | [2] 11.8% | [3] 5.1% | [4] 8.55% | [5] 7.9% | [6] 12.6%

CC(=O)OCC/C=C\CCCOC(C)=O
inactive: [1] 5.55% | [2] -2.7% | [3] -3% | [4] -1.75% | [5] 8.3% | [6] 3.65%

Nc1ncnc2c1ncn2C1OC(C(=O)OCCO)C(O)C1O (stereo not drawn)
inactive: [1] -16.6% | [2] -19.8% | [3] -12.6% | [4] -12.2% | [5] -11.2% | [6] -22.9%

C/C=C/c1nc2ccccc2[nH]1
inactive: [1] -11.2% | [2] -2.45% | [3] -3% | [4] -2.45% | [5] -6.45% | [6] -0.95%

Cc1cc(S(=O)(=O)Nc2nc(N)nc(N3CCOCC3)n2)c(SCC(=O)O)cc1Cl
inactive: [1] 5.75% | [2] 19.4% | [3] 15.2% | [4] 12.9% | [5] 6.25% | [6] 18.2%

O=C(O)CSCC(=O)c1ccccc1
inactive: [1] -2.1% | [2] -16.4% | [3] -43.2% | [4] -29.1% | [5] -53.4% | [6] -16.6%

NC(=O)Cc1cc2c(cc1CO)OCO2
inactive: [1] 3.85% | [2] 1.8% | [3] 2.45% | [4] 7.9% | [5] -13.3% | [6] 5.55%

COc1ccc(/C=C/c2nc(=S)[nH][nH]2)cc1OC
inactive: [1] -18.1% | [2] -21.5% | [3] 12.7% | [4] 12.3% | [5] 25.1% | [6] -3.1%

Cc1[nH]c2ccccc2c(=O)c1-c1ccccc1
inactive: [1] -12.2% | [2] -14.2% | [3] -5.25% | [4] -38% | [5] 0.35% | [6] -35.8%

O=c1oc(-c2ccccc2)c(-c2ccccc2)o1
inactive: [1] 43% | [2] 22.8% | [3] 21.9% | [4] -46.8% | [5] 45.6% | [6] 46.4%

[Cl][Pt+2][Cl].[NH-]C1CCC1[NH-] (stereo not drawn)
inactive: [1] 4.7% | [2] -9.3% | [3] -12% | [4] -24.4% | [5] -4.1% | [6] 10.5%

ClCC[n+]1ccc2ccccc2c1
inactive: [1] 3.95% | [2] 11.6% | [3] -13.4% | [4] -13.8% | [5] -9.05% | [6] -10.7%

COC(=O)C(Br)C(Br)c1ccc(OC)c(OC)c1 (stereo not drawn)
inactive: [1] -5.15% | [2] -9.8% | [3] 13.3% | [4] -30.6% | [5] 22.9% | [6] 16.2%

COc1ccc2c(c1)Cc1cc(N=[N+]([O-])c3ccc4c(c3)Cc3cc(OC)ccc3-4)ccc1-2
inactive: [1] 8.65% | [2] 1.35% | [3] -17.9% | [4] -80% | [5] 47.5% | [6] 9.85%

CCOC(=O)C(C)(C)c1ccc(OC)cc1
inactive: [1] -14.2% | [2] -3.6% | [3] -8.6% | [4] -18.9% | [5] 2.6% | [6] -16.2%

COc1cc(NC(C)=O)c2[nH]c3c(C)cc(NC(C)=O)c(C)c3c2c1
inactive: [1] -25.6% | [2] -55.1% | [3] -67.2% | [4] -34.5% | [5] -27.6% | [6] -56.7%

Nc1nc2[nH]c(=O)cnc2c(=O)[nH]1
inactive: [1] -17.8% | [2] -32.3% | [3] -26.2% | [4] -0.1% | [5] -27.5% | [6] -20.7%

O=C(O)c1ccccc1C(=O)OCc1ccccc1
inactive: [1] -0.15% | [2] 16.1% | [3] 6.25% | [4] -11.2% | [5] 8.25% | [6] 11.9%

CCOc1cc2c(cc1O)CC[C@@H]1[C@@H]2CC[C@]2(C)C(N)CC[C@@H]12 (stereo partly drawn)
inactive: [1] -0.95% | [2] 5.85% | [3] -18.2% | [4] -33.1% | [5] -20.1% | [6] -8.8%

C=C1C(=O)OC2/C=C(\C)C(O)C/C=C(/C)C(OC(=O)/C(C)=C\C)C(O)C12 (stereo not drawn)
inactive: [1] 13.9% | [2] -17.8% | [3] 7.2% | [4] 5.6% | [5] -12.8% | [6] 11.8%

Nc1nc(Cl)nc(Cl)n1
inactive: [1] -53.7% | [2] -59.5% | [3] -33% | [4] 3.75% | [5] -52.4% | [6] -12.2%

O=C(NC(=O)c1c(F)cccc1F)Nc1ccc(OCc2ccccc2)cc1
inactive: [1] 24.4% | [2] 0.15% | [3] 5.45% | [4] 9% | [5] -4.15% | [6] 21.4%

CC1=C(C)C(=O)C=CC1=O
inactive: [1] 19.9% | [2] 6.3% | [3] 5.3% | [4] -1% | [5] 3.95% | [6] 12%

CC1(C)CN2C(c3ccccc3)=NN(c3ccccc3)C2(C)C1 (stereo not drawn)
inactive: [1] -5.85% | [2] -18.4% | [3] 20.9% | [4] -23.1% | [5] 50.4% | [6] 6.15%
